Screen size: about 100,000 compounds; about 770 (0.77%) were called active. Rule as the data show it: active = inhibition above about 50%; inactive = the rest. Only a selection was taken, and actives are over-represented in it overall.
The compounds below were run against Gag-Pol polyprotein (Human immunodeficiency virus type 1 group M subtype B (isolate HXB2)) (UniProt P04585) (assay: RNase H inhibition, HIV 1 Gag Pol polyprotein, FRET biochemical assay, screening (AID 372)). Conditions: HIV-1 RT RNase H, FRET RNA/DNA substrate fluorescence; at 10 µM; hits give high values.
For Cc1cc(Cl)ccc1NC(=O)CN(c1cccc(Br)c1)S(C)(=O)=O, the inhibition was 12% (inactive). With O=C(Nc1ccc(O)cc1)c1ccc2c(c1)C(=O)N(c1cccc(N3C(=O)c4ccc(C(=O)Nc5ccc(O)cc5)cc4C3=O)n1)C2=O the inhibition was 54% (active). With O=C(O)C1CN(S(=O)(=O)c2ccccc2)CCN1S(=O)(=O)c1ccccc1 (stereo not drawn) the inhibition was 8% (inactive). With COc1ccc2ccccc2c1/C=C1\SC(=Nc2cccc(Cl)c2C)NC1=O the inhibition was 35% (inactive). O=C(COc1ccccc1Cl)NNC(=O)c1cc2ccccc2cc1O was tested, and the inhibition was 6% (inactive). COc1ccc(/C=C\C(=O)c2c(-c3ccccc3)c3cc(C)ccc3[nH]c2=O)cc1 was tested, and the inhibition was 7% (inactive). CC(=O)Nc1nc(-c2ccccc2)nc(C)c1C(C)=O was tested, and the inhibition was 6% (inactive). For O=C(Nc1ccccc1)Nc1nnc(Cc2ccc(Cl)c(Cl)c2)s1, the inhibition was 16% (inactive). For O=C(CN1C(=O)C2C3CCC(C3)C2C1=O)Nc1ccccc1 (stereo not drawn), the inhibition was 14% (inactive). For CS(=O)(=O)N(CC(=O)NCCSCc1ccccc1Cl)c1ccc(Br)cc1, the inhibition was 50% (active). With COc1ccc2oc(=O)c(-c3csc(Nc4ccccc4Br)n3)cc2c1 the inhibition was 8% (inactive). COc1ccc(C(=O)NC(=S)Nc2ccc3oc(-c4cccc(F)c4)nc3c2)cc1[N+](=O)[O-] was tested, and the inhibition was 41% (inactive). With CCOC(=O)C(N)CSC1CC(=O)N(c2ccc(Cl)c(Cl)c2)C1=O (stereo not drawn) the inhibition was 7% (inactive). In the case of CC1=C(C(=O)Nc2ccc(Br)cc2)C(c2ccc(C)cc2)NC(=S)N1 (stereo not drawn), the inhibition is reported as 57% (active). In the case of O=C1/C(=C/c2cccnc2)SC(=S)N1c1cccc(F)c1, the inhibition is reported as 3% (inactive). CN1C(=O)/C(=C/c2ccc(O)c(O)c2)SC1=S was tested, and the inhibition was 83% (active). With COc1ccc(S(=O)(=O)n2nnc3ccccc32)cc1OC the inhibition was 2% (inactive). With O=S(=O)(Nc1ccc(Nc2ccccc2)cc1)c1ccc2ccccc2c1 the inhibition was 0% (inactive). For O=C(/C=C/c1ccccc1Cl)c1c(-c2ccccc2)c2cc(Cl)ccc2[nH]c1=O, the inhibition was 35% (inactive). With O=C1NC(=O)C(=Cc2cccn2-c2ccc(Cl)cc2)C(=O)N1 the inhibition was 57% (active). For CCc1ccc2oc(-c3ccc(NC(=S)NC(=O)c4cccc(Cl)c4)cc3)nc2c1, the inhibition was 17% (inactive). For CCN1C(=O)/C(=C\c2cc(Cl)ccc2O)SC1=S, the inhibition was 16% (inactive). In the case of Cc1ccc(-c2nc3ccccc3o2)cc1NC(=O)c1cccc(Cl)c1Cl, the inhibition is reported as 43% (inactive). O=C(NNC(=O)c1cccc(C(=O)NNC(=O)c2ccc(Br)cc2)c1)c1ccc(Br)cc1 was tested, and the inhibition was 53% (active). With CC1=C(C#N)C(=O)NC(=O)/C1=C\c1ccc(-c2cc(C)c(C)cc2[N+](=O)[O-])o1 the inhibition was 56% (active). With COc1cc(/C=C2/SC(=S)NC2=O)ccc1OCc1ccccc1C#N the inhibition was 46% (inactive). With Cc1ccccc1-c1nc2cc(NC(=O)Cc3ccc(Cl)cc3)ccc2o1 the inhibition was 30% (inactive). For O=C(N/N=C/c1ccc(Cl)c([N+](=O)[O-])c1)c1ccccn1, the inhibition was 11% (inactive). With Cc1ccc(S(=O)(=O)/N=C2/C=C(Br)C(=O)c3ccccc32)cc1 the inhibition was 32% (inactive). For O=C(CSc1nc2ccc([N+](=O)[O-])cc2s1)c1ccc(Cl)cc1, the inhibition was 11% (inactive). O=C(Nc1ccc(Br)cc1)C1C2/C=C\CCCCC21 (stereo not drawn) was tested, and the inhibition was 9% (inactive). COc1ccc(Cl)cc1C(=O)Nc1ccc(Cl)c(-c2nc3ncccc3o2)c1 was tested, and the inhibition was 57% (active). For CCOC(=O)c1ccc(-c2ccc(/C=C3\C(=O)N(c4ccc(S(N)(=O)=O)cc4)N=C3C)o2)cc1, the inhibition was 36% (inactive). O=C(Nc1ccccc1)ON=C1c2ccccc2-c2ccccc21 was tested, and the inhibition was 42% (inactive). Cc1cc([N+](=O)[O-])ccc1NC(=O)c1c(C)c(C)c(C)c(C)c1C was tested, and the inhibition was 10% (inactive). With O=C(Nc1ccc(Cl)cc1Cl)c1ccccc1Cl the inhibition was 3% (inactive). In the case of S=C(NCCc1ccccn1)Nc1ccc(Cl)cc1Cl, the inhibition is reported as 50% (active). In the case of Cc1nnc(SCC(=O)NC(C)c2ccccc2)[nH]c1=O (stereo not drawn), the inhibition is reported as 0% (inactive). With COc1ccccc1NC(=O)Nc1cccc2ccccc12 the inhibition was 15% (inactive). Cc1csc(N/N=C/c2cccc(OCc3ccccc3)c2)n1 was tested, and the inhibition was 19% (inactive). With Cc1ccc(-c2oc3ccccc3c(=O)c2O)cc1 the inhibition was 3% (inactive). With Cc1ccc(NCCCC(=O)N/N=C/c2cccs2)cc1 the inhibition was 12% (inactive). COc1cc2ccccc2cc1C(=O)Nc1cccc2ccccc12 was tested, and the inhibition was 10% (inactive). COc1ccc(NC(=O)C(=O)NCc2ccccn2)cc1 was tested, and the inhibition was 8% (inactive). CCOc1ccc(NC(=O)c2ccc(-c3ccc([N+](=O)[O-])cc3OC)o2)cc1 was tested, and the inhibition was 36% (inactive). With COc1ccc(/C=N/NC(=O)CN2CCSCC2)c(C)c1C the inhibition was 7% (inactive). For CCc1ccc2oc(-c3ccc(NC(=S)NC(=O)c4ccc(OC)c([N+](=O)[O-])c4)cc3)nc2c1, the inhibition was 19% (inactive). In the case of COc1cccc(OCCCN2CCCC2)c1, the inhibition is reported as 13% (inactive). In the case of Cc1cccc(C)c1OCCOc1ccccc1/C=C1\SC(=S)N(C)C1=O, the inhibition is reported as 13% (inactive). N=C1S/C(=C\c2ccc(-c3ccc(F)cc3)o2)C(=O)N1c1ccc2c(c1)OCO2 was tested, and the inhibition was 52% (active). COc1ccc(OC)c(NC(=O)CN(CCc2ccccc2)S(=O)(=O)c2ccccc2)c1 was tested, and the inhibition was 15% (inactive). With CC/C(=C1\C(=O)N(c2nc3ccccc3s2)N=C1C(F)(F)F)N1CCCCC1 the inhibition was 5% (inactive). With COc1ccccc1CC(=O)Nc1ccc(F)cc1F the inhibition was 55% (active). For O=C(Nc1ccc2oc(-c3ccccc3)nc2c1)c1ccc2c(c1)OCCO2, the inhibition was 11% (inactive). With COc1ccc(-n2c(C)cc(/C=C(\C#N)C(=O)Nc3ccccc3)c2C)cc1 the inhibition was 11% (inactive). For CCOc1ccc(N(CC(N)=O)S(=O)(=O)c2ccc(SC)cc2)cc1, the inhibition was 0% (inactive). For N#C/C(=C\c1cc(Br)ccc1OCc1ccccc1)C(N)=O, the inhibition was 10% (inactive). With CCOC(=O)c1c(C)oc2c1C(=O)C(=O)C(Br)=C2 the inhibition was 2% (inactive). CSc1nc2ccccc2n1CCOc1ccc(C)cc1 was tested, and the inhibition was 8% (inactive). O=C1CC(SC(=NCc2ccc3c(c2)OCO3)Nc2ccccc2)C(=O)N1 (stereo not drawn) was tested, and the inhibition was 0% (inactive). In the case of O=C(NC(=S)Nc1cccc(-c2nc3ccccc3s2)c1)c1cccs1, the inhibition is reported as 7% (inactive). With COC(=O)C1=C(C(=O)OC)SC2(S1)C(C(=O)OC)=C(C(=O)OC)SC1=C2c2ccccc2N(C)C1(C)C the inhibition was 11% (inactive). For CCOC(=O)c1c(NC(=O)CSc2nccn2C)sc2c1CCCC2, the inhibition was 0% (inactive). With Cc1ccc(Cl)cc1NC(=O)C(=O)NN=C1CCN(C)CC1 the inhibition was 0% (inactive). In the case of CCOc1cc(C=C2C(=O)NC(=O)NC2=O)ccc1OS(=O)(=O)c1ccc(C)cc1, the inhibition is reported as 17% (inactive). In the case of Cc1ccc(N(Cc2ccc(C(=O)N/N=C/c3cc(Br)c(C)o3)cc2)S(C)(=O)=O)cc1C, the inhibition is reported as 19% (inactive). For Oc1ccccc1-c1nc(-c2ccccc2)c(-c2cccs2)[nH]1, the inhibition was 12% (inactive). In the case of COc1cc([N+](=O)[O-])ccc1-c1ccc(/C=C2\C(=O)N(c3ccc(C(=O)O)cc3)N=C2C)o1, the inhibition is reported as 26% (inactive). With O=C(O)c1ccc(-c2cc(Cl)ccc2Cl)o1 the inhibition was 0% (inactive). In the case of Cc1ccc(Cl)cc1NC(=O)CN(CCc1ccccc1)S(=O)(=O)c1ccccc1, the inhibition is reported as 16% (inactive). For CCCCNc1ccc2c3c(cc(=O)n2C)-c2ccccc2C(=O)c13, the inhibition was 8% (inactive). For CCC(C(=O)Nc1cc(Cl)ccc1OC)c1ccccc1 (stereo not drawn), the inhibition was 29% (inactive). With Cc1ccc(-n2nc3ccc(NC(=O)c4ccc([N+](=O)[O-])c(C)c4)cc3n2)cc1Cl the inhibition was 44% (inactive). In the case of COc1ccccc1CC(=O)Nc1cccc(Br)c1, the inhibition is reported as 67% (active). For CCOc1ccccc1OCCOc1ccc(C=O)cc1, the inhibition was 19% (inactive). In the case of O=C(Nc1ccc(-c2nc3ccccc3o2)cc1)c1cccs1, the inhibition is reported as 5% (inactive). In the case of O=C(CSc1nc2ccc(N3C(=O)c4ccccc4C3=O)cc2s1)c1ccc(F)cc1, the inhibition is reported as 43% (inactive). For CC1CCN(C(=O)CN2C(=O)c3cccc4cccc(c34)C2=O)CC1, the inhibition was 7% (inactive). In the case of COc1ccc(NC(=O)c2ccc(-c3ccccc3)cc2)cc1, the inhibition is reported as 8% (inactive). With CCOc1cc(/C=N/NC(=O)C(=O)NCc2ccc(Cl)cc2)ccc1O the inhibition was 1% (inactive). For COc1ccc(NC(=O)c2ccc(CN3CCN(c4ccccc4)CC3)cc2)cc1, the inhibition was 9% (inactive). In the case of CC(=O)/C=C/c1ccc(-c2cc(Cl)ccc2Cl)o1, the inhibition is reported as 54% (active). For Cc1n[nH]c(C)c1Sc1ccc(Br)cc1, the inhibition was 50% (active). In the case of O=C(Nc1ccccc1)c1c(NC(=S)Nc2ccccc2)sc2c1CCCC2, the inhibition is reported as 46% (inactive). In the case of CCOC(=O)C(CCCCCOc1ccccc1C(C)(C)C)C(=O)OCC, the inhibition is reported as 20% (inactive). Cc1cc2nc(-c3ccc(C)c(NC(=O)c4cccc([N+](=O)[O-])c4)c3)oc2cc1C was tested, and the inhibition was 15% (inactive). For CC(C)OC(=O)c1ccc(NC(=O)c2ccc(Br)cc2)cc1, the inhibition was 11% (inactive). In the case of CC(=O)Nc1nc2c(s1)C(=O)NCCC2, the inhibition is reported as 5% (inactive). CCOc1ccc(N2C(=O)/C(=C/c3ccc(N(CC)CC)o3)C(=O)NC2=S)cc1 was tested, and the inhibition was 21% (inactive). With C=CCN(c1ccccc1C(=O)O)S(=O)(=O)/C=C/c1ccccc1 the inhibition was 6% (inactive). In the case of O=C(Cc1ccc(Cl)cc1)Nc1ccc2oc(-c3ccccc3Cl)nc2c1, the inhibition is reported as 54% (active). In the case of COc1ccc(C=NN2CCN(Cc3ccccc3Cl)CC2)c(OC)c1, the inhibition is reported as 6% (inactive). With NC1=NC(=O)/C(=C/c2ccc(OS(=O)(=O)c3cccc([N+](=O)[O-])c3)cc2)S1 the inhibition was 25% (inactive).
